Screening results from PubChem BioAssay.
The list is not random: actives were taken first. Their share in the collection is about 21%.
NS1 function inh: qHTS Assay for Inhibitors of Influenza NS1 Protein Function; Potency, µM (highest dose often 46.1 µM), without a hit: at the top dose activity, positive = more growth; 270,000 compounds, 0.4% hits; AID 2326, 2010; also: potency is read from the fitted curve at half-maximal effect; actives are rising curves; nearly all actives have a fitted effect of over 50% in size
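A cell-based growth assay was used: compounds that relieve NS1-induced slow growth of budding yeast raise OD600. Assay medium was yeast nitrogen base with ammonium sulphate and -URA supplement, pH 6.0, with 2% galactose.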
Shiga toxin inh: A qHTS for Small Molecule Inhibitors of Shiga Toxin | Vero cells, Shiga toxin protein synthesis inhibition reporter | inhibition, % at 38.7 µM | 290,000 compounds, 9.2% hits | AID 2315, 2010; in the data active = inhibition mostly above about 28%, no sharp cut-off; inactive = mostly below about 43%; also: 0% is about no effect
Pf growth 96h: Primary qHTS for delayed death inhibitors of the malarial parasite plastid, 96 hour incubation; P. falciparum luciferase reporter growth, 96 h; Potency, µM (highest dose often 28.7 µM), without a hit: at the top dose activity change, negative = inhibition, actives largely listed as inhibitors; 320,000 compounds, 6.9% hits; AID 504834, 2011; active = well fitted inhibition curve with a large enough effect; inconclusive = small, poorly fitted or top-dose-only effect, or another doubt; inactive = no such curve, though single readings can be large or run the other way; also: potency is read from the fitted curve at half-maximal effect; % is scaled to controls: 0 for no effect and ±100 for the full control effect
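Two-generation exposure (96 h) targets delayed-death phenotype. Reporter parasites carrying integrated firefly luciferase, in red cells at 2% hematocrit and 0.05% parasitemia final, kept at 37 C, 5% CO2; luminescence loss indicates inhibition.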
CHX counter-1: Cycloheximide Counterscreen for Small Molecule Inhibitors of Shiga Toxin. 300,000 compounds, 12% hits. AID 2314, 2010. cell reporter, cycloheximide protein synthesis inhibition counterscreen. max response, %; in the data active = max response mostly above about 13%, no sharp cut-off; inactive = mostly below about 14%; also: read at 38.3 µM for the half of the compounds with a filed dose; 0% is about no effect
SARS PLP yeast: qHTS of Yeast-based Assay for SARS-CoV PLP; 330,000 compounds, 0.19% hits; Potency, µM (highest dose often 32.9 µM), for the others: at the highest dose activity, positive = growth rescue, hits mostly activators; S. cerevisiae expressing SARS-CoV PLpro, growth rescue; also: potency is read from the fitted curve at half-maximal effect; 0% is about no effect; nearly all actives have a fitted effect of over 55% in size
Pf growth 48h: Primary qHTS for delayed death inhibitors of the malarial parasite plastid, 48 hour incubation; P. falciparum luciferase growth in erythrocytes, 48 h; Potency, µM (highest dose often 28.7 µM), inactives show at the top dose activity change, negative = inhibition, actives largely listed as inhibitors; 310,000 compounds, 5.9% hits; active = well fitted inhibition curve with a large enough effect; inconclusive = small, poorly fitted or top-dose-only effect, or another doubt; inactive = no such curve, though single readings can be large or run the other way; also: potency is read from the fitted curve at half-maximal effect; % is scaled to controls: 0 for no effect and ±100 for the full control effect
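Read-out is firefly luciferase luminescence from an integrated reporter in P. falciparum, so falling signal marks reduced parasite growth. Infected erythrocytes were at 2% hematocrit and 0.1% parasitemia (final) in Albumax-supplemented RPMI 1640.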
CHX counter-2: Cycloheximide Counterscreen for Small Molecule Inhibitors of Shiga Toxin (Confirmatory). shares compounds with Shiga toxin inh. Cycloheximide counterscreen, protein synthesis reporter, Shiga toxin assay. Potency, µM (doses to about 38.3 µM), without a hit: top-dose activity (activation), most hits filed as activators. 510 compounds, 3% hits. AID 2318, 2010; also: potency is read from the fitted curve at half-maximal effect; 0% is about no effect
Starred values were filed as active, the others as inactive; ? = inconclusive; nt = not tested or not shown. Unless noted, calls follow the shape of the full dose curve.

SMILES | NS1 function inh | Shiga toxin inh | Pf growth 96h | CHX counter-1 | SARS PLP yeast | Pf growth 48h | CHX counter-2
CCNS(=O)(=O)c1ccc(NC(=S)NCC2CCCO2)cc1 (stereo not drawn) | 1% | -10 | ? | 4 | 2% | -9% | nt
O=C(NCc1cccnc1)c1cc(S(=O)(=O)N2CCCCC2)ccc1Cl | -9% | -1 | nt | -2 | -1% | 8% | nt
COc1cc(NC(=O)c2ccno2)cc(C(=O)Nc2cccc(C(F)(F)F)c2)c1 | -3% | -7 | ? | -3 | -5% | ? | nt
COc1ccc(C(C(=O)NC2CCCCC2)N(C(=O)c2sc(C)nc2C)c2ccc(OC)cc2)cc1 (stereo not drawn) | -3% | -14 | 0% | 1 | -2% | 62% | nt
O=C(CCN1C(=O)c2cccc3cccc(c23)C1=O)NC1CCS(=O)(=O)C1 (stereo not drawn) | -1% | 75* | 64% | 9 | 2% | 51% | 0%
COc1cccc(/C=C/C(=O)c2cccc([N+](=O)[O-])c2)c1 | -54% | 51* | 25% | 7 | -1% | 9% | 0%
Cc1noc(C)c1C(=O)Nc1ccc2c(c1)CCC2 | -9% | 73* | 15µM* | 8 | nt | 24% | -2%
CCC(=O)N1CCN(c2ccc(NC(=O)c3ccc(Br)o3)cc2)CC1 | -8% | 22* | 0% | 3 | 0% | 23% | 7%
CCOc1ccccc1C(=O)NCC(=O)OCCOc1cccc(Cl)c1 | -22% | -6 | ? | -3 | -10% | 13% | nt
Cc1ccc(NC(=O)C2CCN(C(=O)c3ccc(F)cc3)CC2)nc1 | nt | nt | 0% | nt | 1% | 0% | nt
COc1cccc(Oc2ccc(N)cn2)c1 | 2% | 29* | 3% | 9 | 0% | 36% | 1%
COc1cccc(/C=C/C(=O)c2cccc([N+](=O)[O-])c2)c1OC | -2% | 60* | 8% | 11 | 0% | -1% | -2%
Cc1cc(NC(=O)/C=C/c2ccc(Br)cc2)no1 | 14% | 56* | ? | 7 | 2% | ? | ?
Cc1cccc(C(=O)NC(NCCc2ccccc2)C(Cl)(Cl)Cl)c1 (stereo not drawn) | ? | 109* | 3.7µM* | -5 | 1% | ? | 0%
FC(F)(F)c1ccc(/C=N/N2CCN(Cc3ccccc3)CC2)cc1 | 6% | 1 | 9% | 8 | -12% | 39% | nt
Cc1ccc(Oc2nn[nH]n2)cc1 | -1% | 47* | 27% | -2 | -2% | 3% | 2%
O=S(=O)(c1ccc(NC(=S)NCc2ccncc2)cc1)N1CCCCC1 | 0% | -2 | 2% | 1 | 2% | ? | nt
CC(=O)Nc1ccc(NC(=O)c2cc(=O)c3ccccc3o2)cc1 | -1% | -8 | 21% | -4 | 0% | 48% | nt
OCCCc1nc2n(n1)C(c1cccs1)C=C(c1ccccc1)N2 (stereo not drawn) | -28% | -14 | 2% | -1 | ? | nt | nt
CCN(CCn1cccn1)Cc1nc(-c2ccccc2)no1 | -1% | 34* | ? | 7 | -2% | 14% | 4%
CCCC(=O)N1CCN(c2ccc(NC(=O)c3cccs3)cc2Cl)CC1 | -4% | -12 | 126% | 1 | -1% | ? | nt
CC(C)C(=O)SCCCCCCC(=O)Nc1nc(-c2ccccc2)cs1 | nt | 16* | nt | -1 | nt | nt | 1%
C#C[C@]1(O)CC[C@H]2[C@@H]3CCC4=CC(=O)CC[C@]4(C)[C@H]3CC[C@@]21C | 1% | 4 | ? | -2 | -1% | -6% | nt
COc1cccc(-n2c(O)c(C=Nc3c(C)n(C)n(-c4ccccc4)c3=O)c(=O)[nH]c2=O)c1 | 4% | -10 | 38% | -6 | 20% | 4% | nt
O=C(NNc1cc(N2CCOCC2)nc(N2CCOCC2)n1)c1ccc(Cl)c(Cl)c1 | 16% | -10 | -15% | 0 | -4% | -4% | nt
CCn1c(O)c(C2=NCCCC2)c2ccccc21 | -145% | 125* | 0% | -1 | -9% | 0% | 2%
COc1ccc(C(=O)CSc2nnc(C(CO)NC(=O)c3ccc(OC)cc3)n2C)cc1 (stereo not drawn) | -3% | 64* | nt | -2 | 6% | -5% | -3%
